# HP1b chromo inh: HTS for Inhibitors of HP1-beta Chromodomain Interactions with Methylated Histone Tails; AlphaScreen HP1-beta / biotin-H3K9me3 peptide binding; Potency, µM (series often up to 114 µM), without a hit: at the highest dose activity change, negative = inhibition, most hits filed as inhibitors; 390,000 compounds, 0.56% hits; AID 540317, 2011; also: nearly all actives have a fitted effect of over 70% in size
#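 HP1-beta protein (50 nM final) preincubated 30 min at room temperature with biotinylated H3(1-18)K9me3 peptide (50 nM) in PBS pH 7.4, 0.01% Tween-20, then compound added for 30 min. AlphaScreen streptavidin donor/nickel chelate acceptor beads (10 ug/mL final), 30 min dark, luminescence read.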
# BAZ2B block: qHTS Assay for Inhibitors of BAZ2B; Potency, µM (series often up to 114 µM), inactives show top-dose activity change, negative = inhibition, actives largely listed as inhibitors; AlphaScreen BAZ2B-H3K14Ac peptide displacement; AID 504333, 2011; 360,000 compounds, 4.4% hits; Bromodomain adjacent to zinc finger domain protein 2B (Homo sapiens), Q9UIF8; also: % is scaled to controls: 0 for no effect and ±100 for the full control effect; nearly all actives have a fitted effect of over 60% in size
#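 BAZ2B (50 nM) with biotin-H3(5-23)K14Ac peptide (50 nM) in PBS pH 7.4, 0.01% Tween-20, preformed 30 min, then compound 30 min at room temperature; top concentration 110uM. AlphaScreen streptavidin donor/nickel chelate acceptor beads (10 ug/mL final), 20 min dark, signal read.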
# 12-LOX inh: Primary qHTS assay for inhibitors of human arachidonate 12S-lipoxygenase (ALOX12): Round 2 | purified 12hLO, xylenol orange hydroperoxide absorbance | Potency, µM (top dose mostly 108 µM), inactives show at the highest dose activity change, negative = inhibition, hits mostly inhibitors | 580,000 compounds, 1.1% hits; also: % is scaled to controls: 0 for no effect and ±100 for the full control effect
#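 Purified human 12hLO (150 nM final) in 25 mM Hepes, 0.01% Triton X-100, pH 7.0 was preincubated 15 min at room temperature with compound. Then 40 uM arachidonic acid was added, 30 min. Hydroperoxide was read by Fe-XO absorbance ratio 573/405 nm.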
# JMJD2A Tudor: qHTS Assay for Inhibitors of JMJD2A-Tudor Domain | AlphaScreen JMJD2A-Tudor / H3K4me3 peptide binding | Lysine-specific demethylase 4A (Homo sapiens), O75164 | Potency, µM (series often up to 114 µM), without a hit: top-dose activity change, negative = inhibition, hits mostly inhibitors | 390,000 compounds, 4.4% hits; also: % is scaled to controls: 0 for no effect and ±100 for the full control effect; nearly all actives have a fitted effect of over 50% in size
# G9a block: qHTS Assay for Inhibitors of Histone Lysine Methyltransferase G9a. Histone-lysine N-methyltransferase EHMT2 (Homo sapiens), Q96KQ7. G9a H3K9 monomethylation, AlphaScreen, 2 h. Potency, µM (doses to about 102 µM), inactives show top-dose activity, negative = inhibition, hits mostly inhibitors. 350,000 compounds, 8.8% hits. AID 504332, 2011; also: % is scaled to controls: 0 for no effect and ±100 for the full control effect; nearly all actives have a fitted effect of over 75% in size
#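 Compounds were preincubated with 20 nM G9a for 15 min, after which biotinylated H3K9 peptide (500 nM) and SAM (20 uM) started a 2 h room-temperature reaction. Monomethylated product was quantified by antibody-based AlphaScreen chemiluminescence.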
# PLK1 PBD inh: qHTS for Inhibitors of PLK1-PDB (polo-like kinase 1 - polo-box domain): Primary Screen; Serine/threonine-protein kinase PLK1 (Homo sapiens), P53350; Plk1 PBD binding of FITC phosphopeptide, fluorescence polarization; Potency, µM, for the others: max response, negative = inhibition, most hits filed as inhibitors; 360,000 compounds, 2.8% hits; AID 720504, 2013; also: series mostly up to about 57 µM; % is scaled to controls: 0 for no effect and ±100 for the full control effect; nearly all actives have a fitted effect of over 65% in size
# * marks the source's active call; other numbers are inactive results; u = inconclusive; x = not tested or not shown; [ ] = remark or other dose. An excerpt weighted towards active compounds, which were near 9% of everything screened. Calls follow the shape of the dose curve; as a rule, active = well fitted curve in the direction sought with a large enough effect; inconclusive = small, poorly fitted or top-dose-only effect, or another doubt; inactive = no such curve, though single readings can be large; an effect the other way counts as inactive or inconclusive. Potency is read from the fitted curve at half-maximal effect.
SMILES,HP1b chromo inh,BAZ2B block,12-LOX inh,JMJD2A Tudor,G9a block,PLK1 PBD inh
CN(C)c1ccc(CN(C(=O)COc2ccc(Br)cc2)C2CCS(=O)(=O)C2)cc1 (stereo unspecified),-29%,45µM*,-10%,40µM*,50µM*,-2%
Cc1c(C(=O)N(Cc2ccc(N(C)C)cc2)CC2CCCO2)oc2ccc(Cl)cc12 (stereo unspecified),u,10µM*,0%,13µM*,11µM*,x
S=c1[nH]nc(-c2ccco2)n1C1CCCCC1,u,-12%,u,3.2µM*,2µM*,-8%
Cc1ccc(-c2nc3n(n2)Cc2ccccc2-3)cc1,9%,-2%,-4%,-14%,22%[59 µM],-19%
NC(=O)NCc1ccc(C(=O)NCc2ccc(C(F)(F)F)cc2)cc1,x,x,1%,x,x,x
CCOc1ccc(NC(=S)Nc2ccc(OCC)cc2)cc1,31%,-19%,u,-9%,3%[12.7 µM],-6%
CC(C)C(=O)NC(Nc1cccc([N+](=O)[O-])c1)C(Cl)(Cl)Cl (stereo unspecified),25%,-9%,-12%,-10%,-43%,-1%
CC(=O)Nc1ccc(S(=O)(=O)Nc2ncccn2)cc1,14%,x,-18%,-16%,17%[59 µM],-9%
O=C(Nc1ccc2c(c1)OCO2)C1CCCN(c2nc3ccccc3s2)C1 (stereo unspecified),-5%,-35%,14%,-25%,3.2µM*,-7%
CCCCC1CCC(C(=O)Nc2ccc(S(=O)(=O)Nc3nccs3)cc2)CC1 (stereo unspecified),-5%,-30%,x,-25%,45µM*,u
O=C(O)c1cccc(COc2ccc3c(c2)CCC3)c1,-8%,19%,55%,-13%,50µM*,-8%
COc1cccc(CNS(=O)(=O)c2ccc3[nH]c4c(c3c2)CCCCC4)c1,u,-30%[57.1 µM],u,u,u,x
C=CCN1C[C@H](COC(=O)c2cccc(OC)c2)Oc2cccc(F)c2S1(=O)=O,x,x,15%,x,x,x
Cc1ccsc1C(=O)OCC(=O)Nc1cccc(S(=O)(=O)NC2=NCCCCC2)c1,31%,u,-2%,-20%,-3%,-1%
CCCCc1ccc(Nc2nc(N3CCOCC3)nc(N3CCOCC3)n2)cc1,38%,-39%[57.1 µM],-23%,-14%,50µM*,2%
Cc1nc(-c2noc(-c3ccc(Cl)cc3)n2)c(C(F)(F)F)o1,18%,9%,0%,-8%,11%,-2%
O=C(c1cccc([N+](=O)[O-])c1)N1CCCC(C(=O)N2CCCCC2)C1 (stereo unspecified),26%,-13%,26%,-15%,2%,0%
CCOC(=O)COc1ccccc1/C=C\[N+](=O)[O-],25%,-30%,x,-15%,3.5µM*,7.5µM*
N#C/C(=C/c1ccc(N2CCCCCC2)o1)c1cccc(F)c1,u,u,u,40µM*,u,-10%
COc1cccc(CN(Cc2ccco2)C(c2ccc(F)cc2)c2nnnn2C(C)(C)C)c1 (stereo unspecified),47%,21%,4%,-14%,50µM*,-1%
CCCN(CC(=O)Nc1ccc(F)c(F)c1F)C(=O)Cc1ccc(OC)c(S(=O)(=O)N2CCOCC2)c1,64%,x,471%,-5%,x,-7%
O=C(NCCN1CCC(n2c(=O)[nH]c3ccccc32)CC1)c1ccc(Cl)cc1,x,x,u,x,x,-10%
C[n+]1cn(CC(O)COCc2ccccc2)c2ccccc21 (stereo unspecified),22%,u,40µM*,-10%,x,-5%
CCOC(=O)/C=C/S(=O)(=O)c1ccc(NC(C)=O)cc1,-1%,16%,0%,-23%,25µM*,u
O=C(c1ccc2c(c1)CCN2S(=O)(=O)c1ccc(Cl)cc1)N1CCN(c2ccc(F)cc2)CC1,12%,-21%,-24%,-34%,-12%[59 µM],x
SMILES,HP1b chromo inh,BAZ2B block,12-LOX inh,JMJD2A Tudor,G9a block,PLK1 PBD inh
Cc1[nH]n2c(=O)cc(-c3ccc4ccccc4c3)nc2c1-c1ccccc1,x,x,-12%,x,x,x
Cc1nn(-c2ccccc2)c(OC(=O)C(C)(C)C)c1Sc1ccccc1,81%,0%,u,u,4µM*,x
Cc1c(Cl)cccc1NC(=O)CCC(=O)N/N=C/c1ccc[nH]1,2%,5%,-14%,-29%,18µM*,-7%
COc1cc(C2/C(=C(\O)c3cc(C)ccc3C)C(=O)C(=O)N2CCN(C)C)ccc1O (stereo unspecified),13%,-8%,0%,-12%,50µM*,-12%
CN1CCN(CC#CC(C)(O)C2CC3C=CC2C3)CC1 (stereo unspecified),22%,u,u,50µM*,22µM*,-6%
COc1ccc(C2Nc3ccccc3C(=O)N2CCCN(C)C)cc1COc1ccc(NC(C)=O)cc1 (stereo unspecified),x,x,x,79µM*,x,x
CSCc1nnc(NC(=O)c2ccc(S(=O)(=O)N(C)C)cc2)o1,14%,-2%,5%,20µM*,1%,13µM*
CC1(C)CC2CC(C)(CN2C(=O)COC(=O)c2cccnc2Cl)C1 (stereo unspecified),58%,x,15%,-8%,x,-4%
O=C1NCCN(Cc2cccnc2)C1CC(=O)N(Cc1ccccc1)CC1CCC1 (stereo unspecified),x,x,43%,x,x,x
O=[N+]([O-])c1c(Nc2ccccc2O)cc(Cl)c2nonc12,u,u,u,u,x,3µM*
CC1CC(C)(C)NC(=S)S1 (stereo unspecified),7%,7%,u,-13%,8.9µM*,24µM*
COc1cc(/C=N/NC(=O)CCN2CCN(C)CC2)cc2c1OCO2,u,-12%,-25%,0.79µM*,38%,-7%
COc1cc2c(cc1NC(=O)c1ccccc1C)n(C)c(=O)n2C,15%,50µM*,-14%,-22%,-10%[59 µM],x
